KDM5B inh: Primary screen for KDM5B Histone Demethylases FDH-coupled qHTS. 2.6% of 220,000 active. Potency, µM (highest dose often 57.7 µM), most hits filed as inhibitors. AID 1347165, 2019. KDM5B demethylase, FDH-coupled NADH fluorescence (FDH is formaldehyde dehydrogenase); also: nearly all actives have a fitted effect of over 70% in size
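Inhibition is measured as reduced NADH fluorescence generation from FDH coupling to formaldehyde release. Truncated KDM5BΔAP at 200 nM final acts on H3K4me3 peptide (12.5 µM in substrate mix) in pH 7.5 HEPES buffer with Tween-20, 30 min, room temperature.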
SNCA expr inh: Primary qHTS assay for inhibitors of alpha-synuclein gene (SNCA) expression; HEK-293 SNCA-luciferase knock-in, luminescence, 24 h; Potency, µM (top dose mostly 57.2 µM), hits mostly inhibitors; 0.17% of 140,000 active; also: nearly all actives have a fitted effect of over 45% in size
SNCA viab count: GF-AFC viability counterscreen for inhibitors of alpha-synuclein gene (SNCA) expression. HEK-293-SNCA-luc viability, GF-AFC fluorescence, 24 h. Potency, µM (highest dose often 57.1 µM), usual class: cytotoxic. 0.12% of 150,000 active. AID 1671193, 2021; also: nearly all actives have a fitted effect of over 30% in size
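HEK-293-SNCA-luc cells (1500/well) plated 24 h, then exposed 24 h to a dilution series; GF-AFC added 30 min at 37C, fluorescence 405/540 nm; normalised to medium-only and DMSO wells, Hill fit.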
IP6K1 inh: Primary qHTS assay for small molecule inhibitors of Inositol hexaphosphate kinase 1 (IP6K1) | AID 1645851, 2021 | Inositol hexakisphosphate kinase 1 (Homo sapiens), Q92551 | 0.81% of 140,000 active | IP6K1 kinase, ADP-Glo luminescence, 2 h; stronger effect = lower value | activity change, % (series mostly up to about 58 µM); in the data active = activity change below about -25%
Target sequence (Q92551 whole entry, looked up): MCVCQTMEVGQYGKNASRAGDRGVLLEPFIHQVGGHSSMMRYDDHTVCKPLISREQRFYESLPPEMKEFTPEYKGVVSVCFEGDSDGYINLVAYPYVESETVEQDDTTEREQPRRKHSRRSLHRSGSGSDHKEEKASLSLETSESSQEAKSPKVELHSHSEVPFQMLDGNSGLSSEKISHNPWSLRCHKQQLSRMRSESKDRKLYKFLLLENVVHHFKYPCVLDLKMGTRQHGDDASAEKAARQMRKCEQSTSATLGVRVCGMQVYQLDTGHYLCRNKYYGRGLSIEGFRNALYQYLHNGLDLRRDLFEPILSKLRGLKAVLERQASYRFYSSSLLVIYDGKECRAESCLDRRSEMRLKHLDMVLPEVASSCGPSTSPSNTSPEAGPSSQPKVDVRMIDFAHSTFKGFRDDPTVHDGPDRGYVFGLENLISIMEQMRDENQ
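ADP-Glo luminescence measures ADP made by human IP6K1 during a 2 h RT reaction with ATP/IP6 (mix at 1.3 mM/130 uM); top library doses 57.5 and 19.1 uM final.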
A number is an active result; ! = a repeat was not active. In the library only some 2.9% were active in any assay of this set; here they are far more common. Unless noted, calls follow the shape of the dose curve; as a rule, active = well fitted curve in the direction sought with a large enough effect; inconclusive = small, poorly fitted or top-dose-only effect, or another doubt; inactive = no such curve, though single readings can be large; an effect the other way counts as inactive or inconclusive.

Results for O=C(Cc1ccc2c(c1)OCO2)N1CCNc2cnc(Nc3cccc(F)c3)nc2C1 ?
KDM5B inh: 32µM; SNCA expr inh: inactive; SNCA viab count: inactive; IP6K1 inh: inactive

What do the screens show for `C[C@@H]1CN(C(=O)c2cc(-c3ccco3)nc3c(Cl)cccc23)C[C@]1(C)O`?
KDM5B inh: inactive; SNCA expr inh: inactive; SNCA viab count: inactive; IP6K1 inh: inactive

What do the screens show for `O=C(NC1CC1)c1nc(-c2cccc(C(F)(F)F)c2)c2ccccn12`?
KDM5B inh: inconclusive; SNCA expr inh: inactive; SNCA viab count: inactive; IP6K1 inh: inactive

What do the screens show for `CCC1c2ccsc2CCN1C(=O)CNC(=O)c1ccc(Cl)cc1Cl` (centres undefined)?
KDM5B inh: inactive

What do the screens show for `Cc1cc(OCCCn2c(CCNC(=O)C3CCCCC3)nc3ccccc32)ccc1Cl`?
KDM5B inh: inactive; SNCA expr inh: inactive; SNCA viab count: inactive; IP6K1 inh: inactive

What do the screens show for `Cc1nc(-c2cc3ccc(OCC(=O)NCCO)cc3oc2=O)cs1`?
KDM5B inh: inactive

Results for COc1cccc(C(=O)N2CCC[C@H]2c2nc(-c3ccc(F)cc3)no2)c1 ?
KDM5B inh: inactive; SNCA expr inh: inactive; SNCA viab count: inactive; IP6K1 inh: inactive

What do the screens show for `Cc1noc(C)c1-c1cc2cc(C(C)C)oc2c(N2CCS(=O)(=O)CC2)n1`?
KDM5B inh: 31.6µM; SNCA expr inh: inactive; SNCA viab count: inactive; IP6K1 inh: inactive

How did COc1cccc2nc(-c3cccs3)nc(NN3C(=O)C=C(C)C3=O)c12 do in these assays?
SNCA expr inh: inconclusive; SNCA viab count: 30µM!; IP6K1 inh: inactive

Results for COCCNC(=O)Cc1c[nH]c2ncc(-c3ccc(OC)cc3)cc12 ?
KDM5B inh: 35.5µM; SNCA expr inh: inactive; SNCA viab count: inactive; IP6K1 inh: inactive

What do the screens show for `N#Cc1cccc(-c2cn3c(n2)N(C(=O)c2ccccn2)CCC3)c1`?
KDM5B inh: 17.8µM; SNCA expr inh: inactive; SNCA viab count: inactive; IP6K1 inh: inactive

How did CC(C)c1noc(-c2cn(C3CCCN(C(=O)c4cccc5[nH]ccc45)C3)nn2)n1 (centres undefined) do in these assays?
KDM5B inh: 17.8µM; SNCA expr inh: inactive; SNCA viab count: inactive; IP6K1 inh: inactive

Results for COCCN1Cc2ccc(Nc3ccc(OC)cc3)nc2C(C)(C(=O)Nc2ccccc2)C1 (centres undefined) ?
KDM5B inh: 32µM; SNCA expr inh: inactive; SNCA viab count: inactive; IP6K1 inh: inactive

What do the screens show for `COc1ccc(-c2nc(CN3CCC(C(=O)NCCc4ccccc4)CC3)c(C)o2)cc1OC`?
KDM5B inh: inactive; SNCA expr inh: inactive; SNCA viab count: inactive; IP6K1 inh: inactive

Results for Cc1ccc(C(=O)NC(C)C23CC4CC(CC(C4)C2)C3)s1 (centres undefined) ?
KDM5B inh: inactive

What do the screens show for `CN(C)C(=O)c1ccc2c(c1)n(Cc1cccc(F)c1)c(=O)c1ccnn12`?
KDM5B inh: 32µM; SNCA expr inh: inactive; SNCA viab count: inactive; IP6K1 inh: inactive

How did COc1ccc(CNC(=O)CCS(=O)(=O)c2ccc3c(c2)oc(=O)n3C)cc1 do in these assays?
KDM5B inh: inactive; SNCA expr inh: inactive; SNCA viab count: inactive; IP6K1 inh: inactive

How did Cc1cccc(OCC(=O)N[C@@H]2CN(c3ncccn3)C[C@H]2CN(C)C)c1 do in these assays?
KDM5B inh: 22µM; SNCA expr inh: inactive; SNCA viab count: inactive; IP6K1 inh: inactive

How did Cc1ccccc1CN1Cc2nc(-c3c(C)noc3C)ccc2OCC1=O do in these assays?
KDM5B inh: 35µM; SNCA expr inh: inactive; SNCA viab count: inactive; IP6K1 inh: inactive

What do the screens show for `c1ccc(-c2ccc(N3CC[C@@]4(CCCNC4)C3)cc2)cc1`?
SNCA expr inh: inactive; SNCA viab count: inactive

How did Oc1ccc(CN2CC(CNc3ccccc3)C3(C2)CN(c2ccccc2)C3)cc1 (centres undefined) do in these assays?
KDM5B inh: inconclusive; SNCA expr inh: inconclusive; SNCA viab count: inconclusive; IP6K1 inh: inactive

Results for CC(=O)c1ccc(NC(=O)Nc2ccc(Br)cc2C)cc1 ?
KDM5B inh: inactive

Results for COc1ccccc1C(=O)N1CCCn2nc(C)c(-c3ccccc3N3CCCC3)c21 ?
KDM5B inh: 13µM; SNCA expr inh: inactive; SNCA viab count: inactive; IP6K1 inh: inactive

How did CC(C)CCN1CCCCCCNC(=O)[C@@H]2CCC[C@@H]21 do in these assays?
KDM5B inh: 10µM; SNCA expr inh: inactive; SNCA viab count: inactive; IP6K1 inh: inactive

What do the screens show for `COCc1ccc(C(=O)N[C@@H]2CCOC[C@H]2OCc2ccccc2)s1`?
KDM5B inh: inactive; SNCA expr inh: inactive; SNCA viab count: inactive; IP6K1 inh: inactive

Results for O=c1ncn(Cc2ccccc2)c2ccc(-c3ccc(F)cc3F)nc12 ?
KDM5B inh: 28µM; SNCA expr inh: inactive; SNCA viab count: inactive; IP6K1 inh: inactive

What do the screens show for `O=C1OCCN1CCNc1ccc(-c2nc(-c3ccccc3F)no2)cn1`?
KDM5B inh: 28µM; SNCA expr inh: inactive; SNCA viab count: inactive; IP6K1 inh: inactive

Results for Cc1cc2c(-c3cccnc3)nc(-c3c(C)noc3C)cc2[nH]1 ?
KDM5B inh: 28.2µM; SNCA expr inh: inactive; SNCA viab count: inactive; IP6K1 inh: inactive

How did COc1ccc(OC(=O)c2nc(SCc3ccc(F)cc3)ncc2Cl)cc1 do in these assays?
KDM5B inh: inactive; SNCA expr inh: inactive; SNCA viab count: inactive; IP6K1 inh: inactive

How did CCCCCNC(=O)NC(C)C(=O)NCC (centres undefined) do in these assays?
KDM5B inh: inactive

Results for CC(C)C(NC(=O)C1CCC1)C(=O)N1CCN(c2ccccn2)CC1 (centres undefined) ?
KDM5B inh: 22.4µM; SNCA expr inh: inactive; SNCA viab count: inactive; IP6K1 inh: inactive

What do the screens show for `Cc1ccc(-c2nn(CC(=O)O)c(=O)c3ccccc23)cc1`?
KDM5B inh: inactive

What do the screens show for `O=C(Nc1ccc(Cl)cc1)N1CCN(c2nc3ncccc3o2)CC1`?
KDM5B inh: inactive; SNCA expr inh: inactive; SNCA viab count: inactive; IP6K1 inh: inactive

Results for Cc1nn(CC(=O)NCc2ccc(F)cc2F)c(=O)c2nc(-c3ccccc3)sc12 ?
KDM5B inh: 32µM; SNCA expr inh: inactive; SNCA viab count: inactive; IP6K1 inh: inactive
